In PubChem BioAssay one finds composite z-score and z-score data, which are given here for 13 compounds.

Assay [1] has as its system Wnt5a (protein binding on small-molecule microarray). The assay can be described thus: Wnt5a binders on small-molecule microarray, primary screen, biophysical, 635/667 nm fluorescence (AID 1142).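 Also: fluorescence read at 667 nm with signal to noise per printed feature.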 The note with it: 635 nm fluorescence, higher = more signal.
Assay [2] in a line: cell viability in Huh7 cells, primary screen, cytotoxicity control for HCV replication inhibitor project, CellTiter-Glo luminescence, basal, 48 h (AID 1143).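 Also: Huh7 hepatoma cells carrying a hepatitis C replication reporter with no stimulus; test concentration not given here.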 The note with it: Huh7 HCV replicon, higher = more signal, called active from +8 up or from −8 down. Background: ATP-based viability assays read luminescence as a measure of living cells.
A short description of assay [3]: P. aeruginosa biofilm formation inhibitors, primary screen, PAO1 strain, BacTiter-Glo luminescence, LB-PBS (AID 1144). The note with it: 12 h, higher = more signal.
Assay [4] can be described thus: CREB reporter modulators without forskolin, primary screen, cell-based, PC12, CRE-LacZ reporter, unstimulated (AID 1145). The note with it: no forskolin, luminescence, 4.5 h, higher = more signal, called active from +8 up or from −8 down.
The nature of assay [5]: CREB reporter modulators under forskolin, primary screen, cell-based, PC12, CRE-LacZ reporter, forskolin-stimulated (AID 1146).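 Also: PC12 cells with 6xCRE LacZ reporter stimulated by forskolin 10 µM; beta-galactosidase reporter signal reflecting CREB driven transcription.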 The note with it: luminescence, 4.5 h, higher = more signal, called active from +8 up or from −8 down.
Assay [6] addresses Streptavidin (Streptomyces avidinii) (UniProt P22629). The assay can be described thus: streptavidin binders on small-molecule microarray, primary screen, artefact control for SMM compound annotation, biophysical, 635/667 nm fluorescence (AID 1147).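 Also: signal reflects streptavidin binding to arrayed compounds as a control protein.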 The note with it: streptavidin binding, higher = more signal.
The nature of assay [7]: small-molecule binders of probe aInhba, primary screen, biochemical, small-molecule microarray, 635/667 nm fluorescence (AID 1148).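 Also: score merges 667nm spot fluorescence with signal-to-noise for antibody binding to printed compounds.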 To be noted: higher = more signal.
Assay [8] deals with Torsin-1A (Homo sapiens) (UniProt O14656). Nature of the assay: torsin A binders from cell lysate, primary screen, small-molecule microarray, wild-type, 635/667 nm (AID 1149). The note with it: COS7 hTOR1A-WT lysate, 635 nm fluorescence, higher = more signal.
Torsin-1A (Homo sapiens), sequence (O14656 whole entry, looked up): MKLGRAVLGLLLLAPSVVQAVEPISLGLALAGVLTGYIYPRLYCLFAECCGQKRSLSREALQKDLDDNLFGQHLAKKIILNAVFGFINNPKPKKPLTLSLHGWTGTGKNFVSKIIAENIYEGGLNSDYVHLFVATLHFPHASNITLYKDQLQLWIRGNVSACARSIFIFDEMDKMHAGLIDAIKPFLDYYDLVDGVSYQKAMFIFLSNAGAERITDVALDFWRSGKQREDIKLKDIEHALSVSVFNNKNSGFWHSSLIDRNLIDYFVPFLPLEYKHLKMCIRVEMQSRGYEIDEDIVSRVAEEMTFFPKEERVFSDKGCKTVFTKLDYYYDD
The target is the same in assay [9]. Nature of the assay: small-molecule binders of mutant TOR1A in lysate, primary screen, cell lysate, small-molecule microarray, COS7 lysate, 635/667 nm fluorescence (AID 1150).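 Also: score pools 667 nm emission and signal to noise measuring lysate protein binding.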 The note with it: COS7 hTOR1A mutant lysate, 635 nm fluorescence, higher = more signal.
The subject of assay [10] is Sonic hedgehog protein (Shh). Nature of the assay: small-molecule binders of Shh protein, primary screen, biochemical, small-molecule microarray, 635/667 nm fluorescence (AID 1151).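 Also: Shh protein binding to compounds spotted on small-molecule microarray slides; score combines spot fluorescence intensity with signal-to-noise across triplicate slides.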 To be noted: small-molecule microarray binding, 635 nm fluorescence; higher = more signal.

Active and inactive are the calls of the source. Unless noted, no rule for the calls is given here.

Streptavidin (Streptomyces avidinii), sequence (P22629 whole entry, looked up): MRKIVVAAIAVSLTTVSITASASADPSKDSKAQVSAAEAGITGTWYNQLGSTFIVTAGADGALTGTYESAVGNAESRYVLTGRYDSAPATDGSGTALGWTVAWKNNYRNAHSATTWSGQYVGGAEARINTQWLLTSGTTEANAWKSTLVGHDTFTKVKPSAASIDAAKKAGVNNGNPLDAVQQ

Regarding `CCc1cccc(NC(=O)O[C@H]2[C@H](OC(=O)Nc3ccccc3)[C@@H](OC(=O)Nc3ccccc3)[C@@H](OC)O[C@@H]2CO)c1`, the composite z-score in assay [1] came out at 0.73; in assay [6] it was 0.39; in assay [7], 0.0785; in assay [8] it was 2.73; in [9] it was 0.896; in assay [10], 1.72. Also, the z-score in assay [2] is -5.6 (inactive); in [3] it was -0.944 (inactive); in assay [4], 0.344 (inactive); in [5], -1.9 (inactive).

Turning to `COc1ccc(C(O)C2C=CC3C(=O)N(C)C(=O)C3N2N2CCCCC2)cc1OCc1ccccc1` (configuration not stated), the composite z-score in assay [1] is 0.0847; in assay [6] it was 0.701; in assay [7], -0.0332; in [8] it was 0.0884; in assay [9], 0.836; in assay [10], -0.282. Besides, the z-score in [2] was 0.135 (inactive); in assay [3], -0.314 (inactive); in assay [4], 0.433 (inactive); in [5], -0.342 (inactive).

Consider `O=C1O[C@H](c2ccccc2)[C@H](c2ccccc2)N2[C@H]1[C@@H](C(=O)Nc1nc3ccccc3s1)[C@]1(C(=O)Nc3ccc(C#CC4(O)CCCCCC4)cc31)[C@H]2c1ccc(O)cc1`, for which the composite z-score in assay [1] was found to be 0.328; in assay [6], 1.34; in [7] it was 0.293; in [8], 0.417; in assay [9], 0.164; in assay [10], 1.82. The z-score in assay [2] is -0.859 (inactive); in assay [3], -0.781 (inactive); in [4] it was 0.802 (inactive); in [5], 0.3 (inactive).

Regarding `NC(=O)[C@H]1[C@@H]2C(=O)O[C@@H](c3ccccc3)[C@@H](c3ccccc3)N2[C@@H](c2ccc(O)cc2)[C@]12C(=O)Nc1ccc(C#CCCO)cc12`, the composite z-score in assay [1] was -0.183; in assay [6], -1.57; in [7], -0.0044; in assay [8] it was -1.39; in assay [9], 0.806; in assay [10], 0.35. The z-score in assay [2] is 0.134 (inactive); in assay [3], -0.453 (inactive); in assay [4], -0.258 (inactive); in [5] it was 0.278 (inactive).

Regarding `CC(C)C[C@@H]1NC(=O)[C@H](CC(C)C)NC(=O)[C@@]23C(=O)N[C@@H](Cc4ccccc4)C2[C@H](C)[C@@]2(C)O[C@H]2C3/C=C/CC/C=C/CNC1=O` (some centres not stated), the composite z-score in [1] was -0.048; in [6] it was 1.3; in assay [7] it was -0.128; in [8], 0.382; in [9] it was 0.29; in assay [10] it was 1.14. Further, the z-score in [2] was -3.54 (inactive); in [3], -1.16 (inactive); in assay [4] it was 0.126 (inactive); in assay [5] it was -0.792 (inactive).

Turning to `C[N+](C)(C)CCCCNC(=O)[C@H]1C[C@H]2C(=O)NCC(=O)N2[C@H]1c1cccc(OCCO)c1`, the composite z-score in assay [1] is 0.668; in assay [6], 0.0924; in [7] it was -0.0044; in [8], 1.21; in assay [9], 0.961; in [10], 2.17. Moreover, the z-score in [2] is 0.148 (inactive); in assay [3], -0.722 (inactive); in [4], 0.419 (inactive); in [5] it was -0.153 (inactive).

For `COc1cc2c(cc1OC)CN(C(=O)[C@H]1[C@@H]3C(=O)O[C@@H](c4ccccc4)[C@@H](c4ccccc4)N3[C@@H](c3ccc(O)cc3)[C@]13C(=O)Nc1ccc(C#CC4(O)CCCCCC4)cc13)CC2`, the composite z-score in [1] came to 0.723; in [6], 2.42; in assay [7], 0.472; in [8], 0.601; in assay [9], 1.36; in assay [10], 1.39. Besides, the z-score is -0.715 (inactive) in assay [2], -0.785 (inactive) in [3], 0.425 (inactive) in assay [4] and 0.603 (inactive) in assay [5].

For `CCCC[C@@H]1C[C@H]1[C@@H](NC(=O)c1ccccc1)c1ccccc1C(F)(F)F`, the composite z-score in assay [1] was 0.175; in assay [6], 1.84; in assay [7], 0.319; in assay [8], -0.113; in assay [9], 0.322; in assay [10], -0.654. Also, the z-score in assay [2] is 0.0018 (inactive); in assay [3], -0.0632 (inactive); in assay [4] it was 1.73 (inactive); in assay [5], 1.17 (inactive).

On to `C[C@H]1COC(=O)[C@H](Cc2ccccc2)NC(=O)[C@@H](C)COC(=O)[C@H](Cc2ccccc2)NC1=O`, for which the composite z-score in [1] is 0.226; in assay [6], 1.65; in assay [7], -0.0523; in assay [8], 1.18; in [9], 0.654; in assay [10] it was 1.13. The z-score in [2] was -2.12 (inactive); in [4], 2.52 (inactive); in assay [5], -0.837 (inactive).

With `COC(=O)c1ccc(C#CC(NP(=O)(c2ccccc2)c2ccccc2)c2ccccc2)cc1` (configuration not stated), the composite z-score in [1] is -0.0176; in [6], 2.13; in assay [7] it was 0.103; in [8] it was -0.497; in [9] it was -0.199; in assay [10], 0.918. Further, the z-score in assay [2] was -0.351 (inactive); in assay [3] it was 0.107 (inactive); in assay [4] it was -0.372 (inactive); in assay [5], 1.24 (inactive).

Turning to `CC[C@H]1C2=C3C(CC[C@H]4C(OC)OC[C@](C)([C@@H]34)N(C(=O)OC(C)(C)C)C2)C(CO)C1CO` (some centres not stated), the composite z-score in assay [1] is 0.647; in [6] it was 3.17; in assay [7] it was 0.34; in assay [8], 0.295; in [9] it was 1.87; in assay [10], -0.623. Also, the z-score was -1.06 (inactive) in assay [2], 1.01 (inactive) in assay [3], -0.182 (inactive) in [4] and 0.385 (inactive) in assay [5].

As to `C=CCC(OC(C)=O)[C@@H]1[C@@H](N(Cc2ccc(-c3ccccc3)cc2)C(=O)c2ccc(C)cc2)c2cc(OCCCO)ccc2N1C(=O)c1ccc(-c2ccccc2)cc1` (some centres not stated), the composite z-score in assay [1] was 0.504; in assay [6] it was 0.0598; in assay [7], 0.0884; in assay [8] it was -0.0824; in assay [9], 0.119; in assay [10], 0.0223. Also, the z-score is -1.62 (inactive) in assay [2], 1.73 (inactive) in [4] and -0.782 (inactive) in assay [5].

Turning to `CO[C@H]1COC(=O)[C@H](C)NC(=O)CC=C[C@@H](C)[C@H](NS(=O)(=O)c2ccc(C)cc2)COC(=O)CC=C[C@@H]1C`, the composite z-score in assay [1] is -0.0879; in assay [6], -0.052; in assay [7] it was -0.123; in assay [8], 0.961; in assay [9] it was 0.0627; in assay [10], 1.38. Moreover, the z-score in [2] is -0.831 (inactive); in assay [4] it was 0.429 (inactive); in assay [5], -1.27 (inactive).
